# For part of these data: Potency and affinity values are given separately. Active and inactive are the calls of the source. Where a call stands in place of a potency, no number is given. For most assays here, calls come from the whole dose curve.
# Assays:
# [1] = Ebola virus entry assay, blue channel fluorescence
# [2] = Ebola virus entry assay, green fluorescence channel
# [3] = Ebola virus entry assay, ratio channel readout
# [4] = Ebola virus entry assay, blue channel fluorescence; remark: listed apart in the source
SMILES,outcome [1],outcome [2],outcome [3],outcome [4],AC50 [1],AC50 [3],AC50 [4]
C[C@](N)(Cc1ccc(O)cc1)C(=O)O,inactive,inactive,inactive,inactive,,,
NC(N)=NC(=O)Cc1c(Cl)cccc1Cl,inactive,inactive,inactive,inactive,,,
CCc1cc(C(N)=S)ccn1,inactive,inactive,inactive,inactive,,,
CCC[C@@]1(CCc2ccccc2)CC(O)=C([C@H](CC)c2cccc(NS(=O)(=O)c3ccc(C(F)(F)F)cn3)c2)C(=O)O1,inactive,inactive,inactive,,,,
Nc1nc2ccc(OC(F)(F)F)cc2s1,inactive,inactive,inactive,,,,
O=C1Nc2ccc(Cl)cc2C(c2ccccc2Cl)=NC1O (stereo not drawn),inactive,inactive,inactive,,,,
Nc1ccn([C@@H]2O[C@H](CO)[C@@H](O)C2O)c(=O)n1 (stereo partly drawn),inactive,inactive,inactive,,,,
O=P(O)(O)C(Sc1ccc(Cl)cc1)P(=O)(O)O,inactive,inactive,inactive,,,,
C#CCN[C@@H]1CCc2ccccc21,inactive,inactive,inactive,inactive,,,
CC1COc2c(N3CCN(C)CC3)c(F)cc3c(=O)c(C(=O)O)cn1c23 (stereo not drawn),inactive,inactive,inactive,inactive,,,
O=C1CN(/N=C/c2ccc([N+](=O)[O-])o2)C(=O)N1,inactive,inactive,inactive,inactive,,,
COc1cc(C(=O)NS(=O)(=O)c2ccccc2C)ccc1Cc1cn(C)c2ccc(NC(=O)OC3CCCC3)cc12,inactive,inactive,inactive,inactive,,,
Nc1ncn([C@H]2C[C@H](O)[C@@H](CO)O2)c(=O)n1,inactive,inactive,inactive,inactive,,,
CN=C(NC#N)NCCSCc1nc[nH]c1C,inactive,inactive,inactive,inactive,,,
Nc1ccc(S(=O)(=O)c2ccc(N)cc2)cc1,inactive,inactive,inactive,inactive,,,
Cc1nnc(SCC2=C(C(=O)O)N3C(=O)[C@@H](NC(=O)Cn4cnnn4)[C@H]3SC2)s1,inactive,inactive,inactive,inactive,,,
CNCCCC12CCC(c3ccccc31)c1ccccc12,,inactive,,,3.16 µM (active),3.17 µM (active),3.55 µM (active)
